Screens as filed in PubChem BioAssay.
Rows were chosen to be rich in hits. Some 4.7% of all compounds tested hit in one or more screens of this group.
TRHR enhancer: allosteric enhancers of human TRH receptor | enhancement, % at 2 µM | hit rate 0.66% among 360,000 | AID 493056 | P34981 | TRHR cells, fluo-8 calcium fluorescence, EC20 TRH enhancement; in the data active = enhancement above about 30%
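Enhancer read-out: after compound pinning and an initial kinetic agonist-mode read, an EC20 of TRH (10 nM final) was injected and fluo-8 calcium signal (Ex 480/Em 530) followed at 1 s/cycle for 100 cycles in TRHR-expressing cells.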
TRHR agonist: agonists of human TRH receptor; P34981; TRHR cells, calcium flux fluo-8, FDSS agonist mode; activation, % at 2 µM; hit rate 0.18% among 360,000; AID 493084
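Read-out: compound-evoked intracellular calcium rise in TRHR cells, fluo-8 dye, kinetic FDSS fluorescence at 1 s/cycle following a 10-cycle baseline. Cells cultured overnight before dye loading (30 min–1.5 h, RT).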
D1 agonist: agonists of human D1 dopamine receptor; P21728; hit rate 1% among 360,000; HEK293 T-REx D1 cells, calcium flux, agonist mode; AID 504660; activation, % at 2 µM
Target sequence (P21728 whole entry, looked up): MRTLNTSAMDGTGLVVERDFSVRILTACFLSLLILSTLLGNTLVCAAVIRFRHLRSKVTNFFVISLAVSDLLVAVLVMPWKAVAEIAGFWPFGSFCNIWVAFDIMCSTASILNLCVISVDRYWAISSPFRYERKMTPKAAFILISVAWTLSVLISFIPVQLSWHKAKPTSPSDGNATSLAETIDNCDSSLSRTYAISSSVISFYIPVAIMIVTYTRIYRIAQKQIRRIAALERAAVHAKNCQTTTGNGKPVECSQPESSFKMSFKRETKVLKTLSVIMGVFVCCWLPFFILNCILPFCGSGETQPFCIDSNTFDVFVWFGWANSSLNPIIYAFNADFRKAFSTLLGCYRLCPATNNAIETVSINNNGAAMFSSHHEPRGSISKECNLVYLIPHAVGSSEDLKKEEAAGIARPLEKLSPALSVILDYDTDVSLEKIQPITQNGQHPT
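Inducible HEK293 T-REx D1 cells, force-coupled to calcium signalling, were plated at 4000 cells/well with tetracycline and held overnight at 30 C. After no-wash calcium dye loading, compound-evoked calcium rise over 180 s flagged agonists.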
D1 potentiator: human D1 dopamine receptor positive modulation. HEK293 TREx D1 cells, calcium flux, dopamine EC20 potentiation. potentiation, % at 10 µM. hit rate 0.036% among 360,000. AID 504651; in the data active = potentiation above about 30%
D1 antagonist: human D1 dopamine receptor antagonism | activity change, negative = inhibition, % at 10 µM | HEK293 TREx D1 cells, calcium flux, dopamine EC80; stronger effect = lower value | hit rate 3.2% among 360,000; in the data active = activity change below about -30%
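Cells carrying a force-coupled, tetracycline-inducible human D1 receptor report calcium flux. Each well gets a 10 s baseline, compound with 180 s monitoring, then an EC80 dopamine stimulus with a second 180 s kinetic read.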
Each line names hits and unclear results; the compound was inactive in the other large screens. Rule as the data show it, unless noted: active = activation above about 30%; inactive = the rest.

COc1ccc(N(CC(=O)Nc2ccc(C)c(C)c2)S(=O)(=O)c2ccc(C)cc2)cc1OC	none
CCOc1cccc2cc(C(=O)NCc3ccc(F)cc3)c(=N)oc12	none
O=C(C1CCCN(S(=O)(=O)c2ccc(Br)s2)C1)N1CCN(c2ccccc2F)CC1 (configuration not stated)	none
COc1ccc(NC(=O)c2cc3c(=O)n(C)c4ccccc4c3s2)cc1Cl	D1 antagonist -68
COc1cccc(CNc2nnnn2C)c1OC	none
CCc1ccc(NC(=S)NC2CC3CCCC(C2)N3Cc2cccs2)cc1 (configuration not stated)	D1 antagonist -81
COc1cc(NC(=O)CC(c2cccs2)N2Cc3ccccc3C2=O)cc(OC)c1OC (configuration not stated)	none
N#C/C(=C/c1ccc(N2CCCCC2)o1)C(=O)Nc1ccc2ccccc2c1	TRHR agonist 106, D1 agonist 313, D1 antagonist -38
Cn1cnc(S(=O)(=O)N2CCCC(C(=O)NCc3ccccc3Cl)C2)c1 (configuration not stated)	none
Cc1ccc(S(=O)(=O)NCC2CCC(C(=O)NCc3cccnc3)CC2)cc1 (configuration not stated)	D1 antagonist -32
Cc1ccc(NC(=O)C2CC(=O)N(Cc3ccccc3)C2)nc1 (configuration not stated)	none
CCCCC(=O)N1C/C=C\C(c2ccc(OC)cc2)N(Cc2ccc(F)cc2)C(=O)[C@H]1Cc1ccccc1 (some centres not stated)	none
Cc1cc(-c2ccc(C(C)C)c(S(=O)(=O)NCCN3CCC(C)CC3)c2)on1	D1 agonist 44
CCc1ccc(CN2CCC(N3CCC(C(=O)N4CCCC4)CC3)CC2)o1	none
O=c1c2cc(-c3ccccc3)sc2ncn1/N=C/c1ccco1	D1 antagonist -33
O=C(Nc1ccc(O)cc1)N1CCOCC1	D1 antagonist -39
S=C(Nc1ccc(Cl)c(Cl)c1)NC1CCN(Cc2ccccc2)CC1	D1 agonist 47.3, D1 antagonist -43.4
O=C(Nc1ccnn1C1CCN(Cc2cc3ccccc3[nH]2)CC1)C1CCOC1 (configuration not stated)	D1 antagonist -32
CCN1C(=NCC(C)C)N[C@@H](c2ccccc2)[C@H](C(=O)OC)[C@H]1C	none
CCC(=O)N1CCc2cc(CNS(=O)(=O)c3ccc(Cl)s3)ccc21	none
CCn1ccc2cc(S(=O)(=O)N3CCCN(C(=O)Nc4ccc(C)c(F)c4)CC3)ccc21	D1 antagonist -31
CCCCn1nnc(NC(=O)c2cc3ccccc3o2)n1	D1 antagonist -36
CCOc1ccc(C(=O)c2oc3ccccc3c2NC(=O)c2cc(-c3ccccc3)on2)cc1	none
Cc1cccc(N(CC(=O)NCCSCc2ccc(Cl)cc2)S(C)(=O)=O)c1C	none
CC(=O)Oc1ccccc1-n1c(C)nc(=O)c(-c2ccccc2)c1C	D1 antagonist -39
COc1ccc(C(=O)Nc2nc3ccc(S(C)(=O)=O)cc3s2)cc1	D1 antagonist -38.6
CSc1ncccc1C(=O)N1CCCC(C(=O)c2ccc3ccccc3c2)C1 (configuration not stated)	none
CC(=O)Cn1cnc2sc(-c3ccccc3)cc2c1=O	D1 antagonist -36.4
CC(=O)N1c2ccccc2C(=O)C1N1CCN(c2cc(Cl)ccc2C)CC1 (configuration not stated)	none
CCOc1ccc(S(=O)(=O)N2CCCC(C(=O)NCc3ccncc3)C2)cc1Cl (configuration not stated)	D1 antagonist -31
CC1CCCCN1S(=O)(=O)c1ccc(S(=O)(=O)N2CCCC2)cc1 (configuration not stated)	none
CCSc1ncc(Cl)c(C(=O)Nc2ccccc2)n1	TRHR enhancer 36.4
Cc1nc(-c2cccnc2)sc1C(=O)Nc1cccc(C(F)(F)F)c1	none
Fc1ccc(CNCCCSc2nnnn2-c2ccccc2)cc1	D1 agonist 161.3, D1 antagonist -43.1
Cc1cccc(-n2ncc3c(NCCc4ccc(S(N)(=O)=O)cc4)ncnc32)c1	D1 antagonist -47.7
CCN(CC)S(=O)(=O)c1ccc(NCCCn2ccnc2)c([N+](=O)[O-])c1	none
CCOC(=O)c1ccc(NC(=O)c2cc3sccc3n2Cc2ccc(Cl)cc2)cc1	none
Cc1ccc(-c2nnc(Nc3ccc(O)cc3)c3ccccc23)cc1S(=O)(=O)NCC1CCCO1 (configuration not stated)	none
Cc1ccc(-c2onc(C)c2C)cc1S(=O)(=O)Nc1cccc(Cl)c1C	D1 antagonist -39
Cc1ccc(-c2nc3sc4c(N)ncnc4c3c3c2CCCC3)cc1	D1 antagonist -60.6
O=C(Cn1nc(-c2ccccc2)nc(Cc2ccccc2)c1=O)Nc1ccc(Cl)cc1	none
O=C(Nc1nc(-c2ccc(F)cc2)cs1)c1cccc(N2C(=O)CCC2=O)c1	none
Cc1ccccc1NC(=O)Cc1cccc(C(F)(F)F)c1	none
N#C/C(=C\c1ccc(N2CCCCC2)o1)C(=O)Nc1cccc(Br)c1	TRHR agonist 108, D1 agonist 428
Cc1cc(C)c2nc(N(CCCN(C)C)C(=O)c3ccc4c(c3)CCCC4)sc2c1	TRHR enhancer 33
CCN(CC(=O)NCc1cccs1)C(=O)/C=C/c1cc(OC)ccc1OC	D1 antagonist -67.3
CCC(=O)Oc1ccc2c(c1)O/C(=C\c1ccco1)C2=O	D1 agonist 43
Cc1ccc(OCC(=O)Nc2ccccc2C(=O)OCc2cc(=O)n3c(C)csc3n2)cc1	none
CC(=O)Nc1ccc(NC(=O)COc2ccc3c(c2)CCC3)cc1	D1 antagonist -35
CCOC(=O)c1ccc(NC(=S)N2CCCC(C)C2)cc1 (configuration not stated)	none (no result: D1 antagonist)
CCCCCCc1cc2cc(S(=O)(=O)c3ccc(C)cc3)c(=O)oc2cc1O	TRHR enhancer 47
O=C(COC(=O)c1ccccc1NS(=O)(=O)c1cccs1)NC1CCCCC1	D1 antagonist -55
CCOC(=O)C1=C(CN(CC)Cc2ccccc2)NC(=O)NC1c1ccc(Cl)cc1 (configuration not stated)	none
CC(Oc1ccc(Cl)cc1)C(=O)Nc1ccc(S(=O)(=O)N2CCOCC2)cc1 (configuration not stated)	D1 agonist 46.5
COC(=O)c1ccc(/C=C/C(=O)O)cc1	none
CCOC(=O)/C=C/C(=O)OCC(=O)Nc1ccc([N+](=O)[O-])cc1	D1 antagonist -33
Cc1cc(NC(=O)C2CC(c3ccc(F)cc3)=NO2)n(-c2ccccc2)n1 (configuration not stated)	D1 antagonist -64 (no result: D1 potentiator)
CCOc1ccc(-n2c(C)nc3cc(C(=O)NCc4ccc(C)cc4)ccc32)cc1	none
O=C(COC(=O)c1cnccn1)c1ccc(Br)cc1	none
CCOC(=O)c1cnc2c(ccc3ccccc32)c1Cl	D1 antagonist -53
Cc1ccc2c(c1)N(C(=O)N1CCC(C(=O)NC3CCCCCC3)CC1)CC(C)O2 (configuration not stated)	none
O=C(COc1ccc2c3c(c(=O)oc2c1)CCCC3)NCCCN1CCOCC1	D1 antagonist -30.4
N#Cc1ccc(C(=O)OCCCc2cc3ccccc3c(=O)o2)cc1	none (no result: D1 antagonist)
COC(=O)N/N=C(\C)c1cccs1	none
N#CC1=C(N)NC(SCc2ccc(F)cc2)=C(C#N)C12CCCCC2	D1 antagonist -31
NCCCC(=O)N1c2ccccc2Sc2ccc(Cl)cc21	none
